Assay results: PubChem BioAssay AID624330 (Southern Research Specialized Biocontainment Screening …, 2012)
Hit rate of the full screen: of about 340,000 compounds, about 2,100 (0.62%) were called active.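 How the source made its calls: active means first-screen hits whose inhibition reached a set limit at any dose in the follow-up dose series; inconclusive means inhibition above the set first-screen limit but never retested; inactive means the rest.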 Only a sample is shown. Measured potencies and affinities stand elsewhere.

Biological target: Rac GTPase-activating protein 1 (Homo sapiens) (UniProt Q9H0H5)
Test: blockers of MgcRacGAP-driven Rac1 GTP hydrolysis – biochemical, ADP Hunter fluorescence, primary and confirmatory, confirmation (AID 624330);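 further: fluorescence reports GDP produced by GAP-driven GTP hydrolysis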
Settings: MgcRacGAP-stimulated Rac1 GTP hydrolysis, at 30 µM, hits give high values, GST-tagged Rac1 F28L mutant substrate

Chain of Rac GTPase-activating protein 1 (Homo sapiens) (Q9H0H5 whole entry, looked up): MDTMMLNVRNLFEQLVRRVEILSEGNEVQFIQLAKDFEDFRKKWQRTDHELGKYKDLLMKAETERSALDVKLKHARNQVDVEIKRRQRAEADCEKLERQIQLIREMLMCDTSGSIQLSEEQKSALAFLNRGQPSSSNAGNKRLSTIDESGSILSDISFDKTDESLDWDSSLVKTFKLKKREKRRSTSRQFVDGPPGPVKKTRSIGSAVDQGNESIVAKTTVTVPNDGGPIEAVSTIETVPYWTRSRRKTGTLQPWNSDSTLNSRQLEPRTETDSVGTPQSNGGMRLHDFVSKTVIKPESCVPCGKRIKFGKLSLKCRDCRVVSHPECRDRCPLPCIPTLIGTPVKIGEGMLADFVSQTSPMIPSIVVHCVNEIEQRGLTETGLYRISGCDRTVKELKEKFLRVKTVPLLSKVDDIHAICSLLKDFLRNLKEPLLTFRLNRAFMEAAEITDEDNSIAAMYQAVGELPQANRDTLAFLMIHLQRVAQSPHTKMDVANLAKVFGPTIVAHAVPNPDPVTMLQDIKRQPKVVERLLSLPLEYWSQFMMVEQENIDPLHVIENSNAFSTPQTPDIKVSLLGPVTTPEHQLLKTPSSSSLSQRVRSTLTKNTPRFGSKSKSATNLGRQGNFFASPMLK

inhibition, inactive:
CC(C)OCC(O)CN1CCNCC1 (centres undefined) 5.48%
OC(COc1ccccc1Br)CN1CCNCC1 (centres undefined) 1.5%
CC(C)CN(CC(C)C)C(=O)C12CCC(C)(C(=O)C1)C2(C)C (centres undefined) -15.8%
Cc1ccc(NC2CCCN(C(=O)c3cccs3)C2)cc1C (centres undefined) 22.5%
CCOc1ccc(OCc2ccc(C(=O)N3CCCC(C)C3)cc2)cc1 (centres undefined) 0.96%
Cc1nccn1CC(=O)N/N=C/c1cc(Br)cs1 3.63%
CCCCCNCC(=O)Nc1cc(C(F)(F)F)ccc1OCCOC 29.2%
O=C(Cc1ccccc1)N/N=C/c1cc(Br)cs1 10.7%
Cc1ccc(NC(=O)CN2CCCC2)cc1Br 30.6%
CN1CCN(CC(=O)Nc2ccccc2Oc2ccccc2)CC1 4.33%
COCCOc1ccc(C(F)(F)F)cc1NC(=O)c1ccc(C(F)(F)F)cc1 -6.51%
COc1ccccc1NC(=O)CN1CCN(c2ccccc2)CC1 3.59%
Cc1ccc(NC(=O)CN2CCCCCC2)cc1Br 24.2%
O=C(CNC(=O)c1ccccc1)NCC(O)c1ccc([N+](=O)[O-])cc1 (centres undefined) -4.75%
CCOCCCNC(=O)Cn1cnc2sc(C)c(S(=O)(=O)N3CCN(c4ncccn4)CC3)c2c1=O 2.97%
CC(C)C[C@H]1CN([C@@H](Cc2ccc(O)cc2)CN2CCC[C@@H]2CN2C(=O)C(=O)NC[C@@H]2Cc2ccccc2)C(=O)C(=O)N1CC1CCCCCC1 10.4%
O=C(CNC(=O)c1ccco1)NCc1ccc2c(c1)OCO2 3.26%
C=CCn1c(-c2ccc(Cl)cc2)cnc1SC(C)C(N)=O (centres undefined) 13.8%
CCOc1cc(N2CCOCC2)c(OCC)cc1NC(=O)c1ccc2ncsc2c1 9.53%
Cn1c(=O)c2[nH]c(Cc3cccc(O)c3)nc2n(C)c1=O -6.27%
O=C(Nc1ccc2c(c1)OCO2)O[C@@H]1C[C@H]2CCC(=O)N3CC[C@@H](C1)[C@@H]23 5.22%
COc1ccc(CN2CCNC(=O)C2CC(=O)NCCc2nc(C)c3c(n2)CCC3)cc1C (centres undefined) 3.36%
Cc1ccc(NC(=O)CCN2CCN(CCO)CC2)cc1Br 7.64%
CCOC(=O)N1CCN(CC(=O)Nc2ccc(C)c(Br)c2)CC1 19.6%
CCCCOc1ccc(NC(=O)CN2CCN(Cc3ccccc3)CC2)cc1 2.92%
COc1ccc(N)cc1NC(=O)CN1CCCC1 30%
CCCCOc1ccc(NC(=O)CN2CCN(C(=O)OCC)CC2)cc1 23.5%
Cc1ccc(N)cc1NC(=O)CN1CCOCC1 9.26%
CCOc1ccccc1NC(=O)CSC1=NN2CCCC(=O)N=C2S1 4.37%
O=C(Cc1nnc(NC(=O)Nc2ccccc2)s1)NCc1ccccc1 11.4%
O=C(Cc1ccccc1)NCCSCc1ccccc1 10.9%
CC(=O)NS(=O)(=O)c1ccc(NC(=O)c2cccc3ccccc23)cc1 5.73%
COC(=O)c1ccccc1NC(=O)c1cc(-c2ccc(C)cc2)on1 -6.22%
N#CCCN1CCN(C(=S)c2ccc(-c3cccc(Cl)c3)o2)CC1 6.88%
Clc1nssc1=Nc1nncs1 20.4%
Cc1ccc(N=c2ssnc2Cl)cc1 9.47%
CCCCCCCNC(=O)C1(CC2CC(c3ccccc3)=NO2)CCN(C(=O)c2ccccc2)CC1 (centres undefined) 7.41%
O=C(Cc1cccc(C(F)(F)F)c1)N1CCCC1 1.4%
COc1ccc(Br)cc1/C=N/NC(=O)CN1CCN(Cc2ccccc2)CC1 2.09%
COc1ccc(C(=O)N/C(=C\c2cn(S(=O)(=O)N(C)C)c3ccccc23)C(=O)N2CCCC2)cc1 12%
CCOc1cc(/C=N/n2nnnc2N)ccc1OCc1c(C)no[n+]1[O-] 7.97%
O=C(/C=C/c1ccc(Br)cc1)NC(=O)c1ccccc1O 0.42%
O=C(/C=C/c1ccccc1)NC(=O)c1ccccc1O 11.1%
CCN(CC)C(=O)c1[nH]cnc1C(=O)N[C@@H](CC(C)C)C(=O)OC(C)(C)C 8.38%
COc1ccc(C(=O)CC2OC(=O)c3c2ccc(OC)c3OC)cc1 (centres undefined) -2.86%
COc1ccc2c(c1OC)C(=O)OC2CC(=O)c1ccc(O)cc1 (centres undefined) 12.6%
COc1cc(S(=O)(=O)N2CCCCC2)ccc1NC(=O)c1ccncc1 4.39%
O=C(NCc1ccccc1)c1n[nH]nc1-c1ccccc1O -8.5%
Nc1nc(N)c(N=Nc2ccc(C(=O)O)cc2)c(N)n1 -11.2%
Nc1nc(N)c(N=Nc2ccccc2)c(=O)[nH]1 2.34%
C[C@H](CO)N1C[C@H](C)[C@@H](CN(C)S(C)(=O)=O)Oc2ccc(NC(=O)CCN3CCOCC3)cc2C1=O 3.2%
C(=N\Nc1nc(N2CCCC2)nc(N2CCCC2)n1)/c1ccncc1 -2.52%
CCOc1cc(/C=N/Nc2nc(N3CCCC3)nc(N3CCCC3)n2)ccc1O 26.7%
COc1ccc(/C=N/Nc2nc(N3CCCC3)nc(N3CCCC3)n2)cc1 3.1%
CCOc1ccc(/C=N/Nc2nc(N3CCCC3)nc(N3CCCC3)n2)cc1OC 3.96%
COc1ccc(/C=N/Nc2nc(N3CCCCC3)nc(N3CCCCC3)n2)cc1[N+](=O)[O-] -0.88%
O=[N+]([O-])c1cc(/C=N/Nc2nc(N3CCCCC3)nc(N3CCCCC3)n2)ccc1O 9.9%
Cn1c(=O)c2ncn(CC(=O)NCCOCc3ccccc3Cl)c2n(C)c1=O 0.57%
O=C(CS(=O)CC(=O)Nc1cccnc1)Nc1ccc(F)cc1 (centres undefined) 5.58%
CCOc1ccccc1/C=C(\C#N)C(=O)Nc1cccc(C(=O)O)c1 -4.51%
CCCCN(C(=O)C1CCN(C(=O)c2ccccc2C)CC1)c1c(N)n(CCCC)c(=O)[nH]c1=O 4%
O=C(O)COCC(=O)Nc1ccc2c(c1)ncn2CCc1ccccc1 2.87%
NC(=O)c1ccc(NC(=O)c2cncn2-c2ccccc2)cc1 1.08%
CC(C)(C)C1CCC(=O)N(CCOc2ccccc2)CC1 (centres undefined) 5.11%
CCN(c1ccccc1)S(=O)(=O)c1ccc(N2CCN(c3ccccc3O)CC2)nc1 5.54%
CCN(c1ccccc1)S(=O)(=O)c1ccc(N2CCN(c3ccc(OC)cc3)CC2)nc1 4.13%
CN1/C(=C\C(=O)c2cccc([N+](=O)[O-])c2)Sc2ccccc21 10.8%
CSCCC(NC(=O)c1ccc([N+](=O)[O-])cc1Cl)C(=O)OCC(=O)NC(=O)CN1CCCC1=O (centres undefined) -5.24%
CCOc1ccc(CN2CCN(S(=O)(=O)c3ccc(NC(C)=O)cc3)CC2)cc1OC 10.5%
CCOc1ccc(S(=O)(=O)N2CCN(Cc3ccccc3)CC2)cc1 -12%
Cc1ccc(S(=O)(=O)NCCC(=O)N2CCN(c3ccccc3)CC2)cc1C -2.5%
O=C(COC(=O)Cn1cnc2ccccc21)NCCCc1ccccc1 0.48%
O=C(CNCc1cccc(Cl)c1)N1CCc2ccccc2C1 30.6%
O=C(CNCc1ccc(Cl)cc1)N1CCc2ccccc2C1 25.8%
CN(Cc1ccc(N(C)C)cc1)C(=O)c1cc2ccccc2o1 2.93%
C#CCOCCOCCOCCNc1nc(N2CCN(C(=O)Cn3cc(CCO)nn3)CC2)nc(N2CCN(C(=O)[C@H]([C@@H](C)CC)n3cc(CCCN=C(N)N)nn3)CC2)n1 -0.25%
O=C(Cc1ccc([N+](=O)[O-])cc1)Nc1cccc(C(=O)N2CCCCC2)c1 6.71%
N/C(COc1ccc(Cl)cc1Cl)=N\O 7.42%
C[C@@H](NC(=O)C[C@@H]1C[C@@H]2c3cc(NS(=O)(=O)c4ccc(F)cc4)ccc3O[C@@H]2[C@@H](CO)O1)c1ccccc1 14.8%
CCN1/C(=C2\C(=O)N(C)C(=S)N2C)C=Cc2cc(C)ccc21 30.1%
CCN1/C(=C2/SC(=S)N(C)C2=O)C=Cc2cc(C)ccc21 1.56%
CC(C)CNC(=S)NC1CC2CCCC(C1)N2Cc1cccs1 (centres undefined) -4.03%
CCOC(=O)Nc1cc(NC(=O)OCC)c(C)nc1C 9.52%
CC(=O)c1ccc(Nc2ncnc3c2oc2ccccc23)cc1 5.82%
Cc1ccc(Nc2ncnc3c2oc2ccccc23)cc1 11.9%
c1ccc2c(c1)oc1c(Nc3ccc(CN4CCOCC4)cc3)ncnc12 14.1%
CCc1nc(Nc2ccccc2)c2oc3ccccc3c2n1 7.79%
CCc1nc(SCC(=O)N2CCN(c3ccccc3)CC2)c2oc3ccccc3c2n1 18.4%
CCc1nc(Nc2ccc(F)cc2)c2oc3ccccc3c2n1 10.5%
c1ccc(Nc2ncnc3c2oc2ccccc23)cc1 13%
CCc1nc(Nc2ccncc2)c2oc3ccccc3c2n1 9.44%
COc1ccc(NC(=O)Nc2nnc(CC(=O)NCc3ccccc3)s2)cc1 -13.3%
COc1cc(C(=O)N2CCN(c3ccc([N+](=O)[O-])cc3)CC2)ccc1OCc1c(C)noc1C 12.9%
COc1cc(NC(=O)Cn2cnc(S(=O)(=O)N3CCCCC3)c2)cc(OC)c1OC 1.97%
